Assay outcomes from PubChem BioAssay.
A selection: hits, their analogues and other compounds. The true share with any hit is near 5.3%.
JMJD2A Tudor = JMJD2A Tudor domain (human) inhibition; 4.4% of 390,000 active; O75164; AID 504339; AlphaScreen JMJD2A-Tudor / H3K4me3 peptide binding; Potency, µM (highest dose often 114 µM), inactives show at the top dose activity change, negative = inhibition, hits mostly inhibitors; also: potency is read from the fitted curve at half-maximal effect; % is scaled to controls: 0 for no effect and ±100 for the full control effect; nearly all actives have a fitted effect of over 50% in size
Six1-Eya2 inh = inhibitors of human Six1/Eya2 interaction. AlphaScreen GST-Six1/His-Eya2 binding, biochemical; active compounds read low. activity change, % (test concentration not listed). 0.56% of 360,000 active; in the data active = activity change below about -65%; inconclusive = mostly about -30% to -63%; also: % is scaled to controls: 0 for no effect and ±100 for the full control effect
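Compounds are tested against tagged Six1 and Eya2 proteins bridged by glutathione donor and nickel acceptor beads; after a one-hour incubation at 37 °C without light, AlphaScreen emission is recorded.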
CtBP-E1A blk = CtBP/E1A binding inhibition. AlphaScreen GST-E1A/His-CtBP binding, 1536-well; active compounds read low. activity change, % (concentration not given with the values). 0.49% of 340,000 active; in the data active = activity change below about -65%; inconclusive = mostly about -30% to -63%; also: % is scaled to controls: 0 for no effect and ±100 for the full control effect
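Steps: dispense buffer (Tris pH 8.0, NaCl 300 mM, TCEP 1 mM, BSA, Tween 20); add 5X protein mix (GST-E1A, His-CtBP, 125 nM each); pin 23 nL compound; 2 h at 37 °C, dark; add 5X beads (50 ug/mL); 1 h; read.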
TDP1 block = blocks human tyrosyl-DNA phosphodiesterase 1; Q9NUW8; recombinant TDP1, AlphaScreen DNA substrate cleavage; Potency, µM (series often up to 130 µM), inactives show at the top dose activity change, negative = inhibition, actives largely listed as inhibitors; 0.28% of 350,000 active; also: potency is read from the fitted curve at half-maximal effect; % is scaled to controls: 0 for no effect and ±100 for the full control effect; nearly all actives have a fitted effect of over 40% in size
Target sequence (Q9NUW8 whole entry, looked up): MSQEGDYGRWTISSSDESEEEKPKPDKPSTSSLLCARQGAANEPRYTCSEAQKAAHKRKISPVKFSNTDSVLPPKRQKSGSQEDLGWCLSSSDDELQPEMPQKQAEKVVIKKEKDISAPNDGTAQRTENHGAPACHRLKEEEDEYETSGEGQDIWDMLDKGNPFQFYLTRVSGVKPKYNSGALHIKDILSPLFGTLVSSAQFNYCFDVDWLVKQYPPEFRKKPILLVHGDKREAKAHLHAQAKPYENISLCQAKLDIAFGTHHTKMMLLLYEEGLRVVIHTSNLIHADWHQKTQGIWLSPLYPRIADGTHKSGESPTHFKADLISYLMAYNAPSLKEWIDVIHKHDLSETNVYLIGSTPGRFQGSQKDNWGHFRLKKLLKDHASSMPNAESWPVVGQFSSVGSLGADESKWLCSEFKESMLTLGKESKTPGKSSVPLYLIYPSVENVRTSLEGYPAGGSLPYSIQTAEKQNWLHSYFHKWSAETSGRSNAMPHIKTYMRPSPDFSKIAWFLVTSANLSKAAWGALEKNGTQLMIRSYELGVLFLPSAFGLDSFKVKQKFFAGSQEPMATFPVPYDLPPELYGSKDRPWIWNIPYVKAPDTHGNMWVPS
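Here, a 5' biotin and 3' phosphotyrosine-FITC DNA oligonucleotide reports Tdp1 activity: intact substrate bridges AlphaScreen beads, while cleavage leaves a 3' phosphate and drops signal. All incubations at room temperature.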
BAZ2B inh = inhibitors of human BAZ2B bromodomain; Q9UIF8; AlphaScreen BAZ2B-H3K14Ac peptide displacement; Potency, µM (doses to about 114 µM), for the others: at the highest dose activity change, negative = inhibition, most hits filed as inhibitors; 4.4% of 360,000 active; also: potency is read from the fitted curve at half-maximal effect; % is scaled to controls: 0 for no effect and ±100 for the full control effect; nearly all actives have a fitted effect of over 60% in size
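BAZ2B 50 nM plus b-H3(5-23)K14Ac 50 nM, PBS pH 7.4/0.01% Tween-20, 30 min RT; compound added (max 110 uM), 30 min RT; streptavidin donor/Ni-chelate acceptor beads 10 ug/mL final, 20 min dark; AlphaScreen read.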
HP1b chromo inh = blocks HP1-beta chromodomain binding to methylated histone tails. AID 540317. Potency, µM (top dose mostly 114 µM), for inactives: at the highest dose activity change, negative = inhibition, actives largely listed as inhibitors. P83916. 0.56% of 390,000 active. AlphaScreen HP1-beta / biotin-H3K9me3 peptide binding; also: potency is read from the fitted curve at half-maximal effect; nearly all actives have a fitted effect of over 70% in size
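AlphaScreen: HP1-beta (50 nM) preformed 30 min with biotin-H3(1-18)K9me3 peptide (50 nM) in PBS pH 7.4, 0.01% Tween-20. Compound added for 30 min at RT, then streptavidin donor/nickel chelate acceptor beads (10 ug/mL) for 30 min.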
Numbers without * were called inactive; ? = inconclusive; / = not tested or not shown; ! = not active in a repeat; [ ] = remark or other dose. Unless noted, calls follow the shape of the dose curve; as a rule, active = well fitted inhibition curve with a large enough effect; inconclusive = small, poorly fitted or top-dose-only effect; inactive = no such curve, though single readings can be large or run the other way.

SMILES | JMJD2A Tudor | Six1-Eya2 inh | CtBP-E1A blk | TDP1 block | BAZ2B inh | HP1b chromo inh
CCOC(=O)C1/C(=N\O)CC(C)(O)C(C(=O)OCC)C1c1ccc(OC)c(OC)c1 (stereo not drawn) | 14% | -1 | 7 | -2% | -38% | 44%
COC(=O)C1C2CC3c4[nH]c5cc(OC)ccc5c4CCN3CC2CC(OC(=O)c2cc(OC)c(OC)c(OC)c2)C1OC (stereo not drawn) | / | / | / | 23% | / | /
CCOc1ccccc1OCCOc1ccccc1OC(C)C | 71% | 31 | 18 | -2% | 49% | 141%
Cc1cc(Cl)cc(Br)c1OCCCCn1cncn1 | 3.5µM* | 9 | 2 | 5% | 50µM* | ?
N=c1c2c(ncn1-c1ccccc1)Oc1ccc3ccccc3c1C2c1ccc2c(c1)CCO2 (stereo not drawn) | 35µM* | / | / | / | / | /
CC(C)c1ccc(NC(=O)CSC2=Nc3ccccc3C3=NC(CC(=O)NCc4ccc(F)cc4)C(=O)N23)cc1 (stereo not drawn) | ? | / | / | 5% | -23% | 0%
COc1ccc(NS(=O)(=O)c2cc3[nH]c(=O)c(=O)[nH]c3cc2C)cc1OC | -5% | / | / | 1% | 79µM* | 40%
Cc1cc(C)n(-c2nc3ccccc3nc2Nc2ccc3c(c2)OCO3)n1 | 20% | 24 | 35 | 3% | 32% | 106%
CCCCCC(=O)NC(=S)NNC(=O)CC | 28µM* | -4 | 13 | 7% | 33% | -8%
Cc1ccccc1NC(=S)N/N=C/c1ccc(O)cc1O | 56µM* | -89* | -97* | 7% | 8.9µM* | ?
S=C(c1ccc(-c2cc(Cl)ccc2Cl)o1)N1CCCCC1 | ? | -11 | -3 | -3% | 28µM* | ?
O=C1Nc2cc(Cl)ccc2Oc2cc(Oc3ccccc3)ccc21 | -16% | / | / | 9% | -14% | 9%
Cc1ccc(C(C)C)n1C(=O)OC(C)(C)C | / | / | / | 6%[21 µM] | / | /
CC(C)(C)c1ccccc1OCCCCCNCCO | 3.2µM* | 6 | 1 | -3% | ? | ?
Cc1ccsc1/C=N/n1c(-c2ccccc2)n[nH]c1=S | 28µM* | 0 | 5 | 6% | 3% | 11%
COc1cc(/C=N/n2c(COc3ccccc3)n[nH]c2=S)cc(Br)c1O | 13µM* | -13 | -9 | / | -29% | -19%
CCOC(=O)C1CCN(C2=C(NS(=O)(=O)c3ccc(Cl)cc3)C(=O)c3ccccc3C2=O)CC1 | 11µM* | ? | -81* | / | 8.9µM* | ?
COc1ccc(-c2noc(CCC(=O)NCCc3ccccc3)n2)cc1 | -6% | 7 | -6 | / | 18% | 0%
CCOC(=O)c1cc(C)n(CC2CCC(C(=O)Nc3cccc(C(C)=O)c3)CC2)c1C (stereo not drawn) | -7% | / | / | 3% | -28% | 14%
CC1(C)OC(=O)C2(Cc3ccccc3N3CCCC32)C(=O)O1 (stereo not drawn) | ? | / | / | / | / | -4%
Cc1cncn1CCc1nc2c3ccccc3nc(SCC(=O)Nc3cccc(Cl)c3)n2n1 | ? | ? | -3 | 13% | 11µM*! | 30%
COc1ccc(C2Nc3ccc(Cl)cc3C(=O)N2Cc2ccccc2)cc1COc1ccc(NC(C)=O)cc1 (stereo not drawn) | 56µM* | / | / | -14% | / | /
Cc1nn2c(C)c(C(=O)NCc3ccc(OC(C)C)cc3)cnc2c1-c1ccc(F)cc1 | -15% | / | / | 3% | -7% | 29%
c1ccc(CSc2ccc(-c3ccco3)nn2)cc1 | -8% | -15 | 1 | 2% | -4% | 30%
CC[C@@H]1CN2CCc3cc(OC)c(OC)cc3[C@@H]2C[C@@H]1C[C@H]1NCCc2cc(OC)c(OC)cc21 | / | / | / | 14%[56.1 µM] | / | /
SMILES | JMJD2A Tudor | Six1-Eya2 inh | CtBP-E1A blk | TDP1 block | BAZ2B inh | HP1b chromo inh
Cc1ccc(NC(=O)NNS(=O)(=O)c2ccc(Br)cc2)cc1 | -2% | 2 | -9 | -3% | 15% | 24%
COc1ccc(Nc2cc(C(=O)NC3CCCC3)c3ccccc3n2)c(OC)c1 | -23% | -14 | -16 | 9% | -20%[57.1 µM] | 35%
COc1cccc(NC(=O)CN(C)C(=O)c2cc3c(s2)CCC3)c1 | ? | -9 | 0 | / | 56µM* | -7%
Oc1cccc(-c2nc3ccccc3s2)c1 | -2% | -19 | -8 | 0% | 9% | 59%
Cc1ccc(S(=O)(=O)C=CS(=O)(=O)c2ccc(C)cc2)cc1 | / | -26 | -5 | / | / | /
N=C1/C(=C\c2coc3ccc(O)cc3c2=O)C(=O)N=C2SC=CN12 | -35% | -80* | -90* | 0% | ? | -18%
O=C1c2ccccc2C(=O)c2c1ccc1c(=O)n(C3CCCCC3)[nH]c21 | 25µM* | -7 | -16 | 8% | 50µM* | -11%
Cc1ccc(NC(=O)c2cc(S(=O)(=O)N3CCC4(CC3)OCCO4)ccc2F)cc1Cl | -27% | / | / | 8% | 3% | -10%
O=C(NCCc1ccccc1)c1cc2ncc(Br)cn2n1 | -25% | 11 | 0 | -8% | 50µM* | 31%
CCCCCCC(=O)N(O)C1CC(=O)N(c2ccc(C)cc2)C1=O (stereo not drawn) | 14µM* | -2 | -14 | 7% | 3% | ?
Cc1cc(Br)ccc1OCCN1CCCC1 | 25µM* | 8 | / | 3% | ? | ?
CCOC(=O)c1cnc2c(ccc3ccccc32)c1Nc1cccc(C(F)(F)F)c1 | -2% | / | / | 2%[12.3 µM] | 4% | 39%
COC(=O)Cc1[nH]n(-c2nc3ccccc3s2)c(=O)c1C(C)=Nc1ccc(C)cc1 | 35µM* | -5 | -1 | -12% | 40µM* | 26%
O=C(Cc1ccc(Cl)cc1)SCc1ccccc1 | 229% | 57 | 50 | 32µM* | 278% | 246%
CC(C)(C)c1ccc(O)c(N=Cc2cc(Br)ccc2O)c1 | 4µM* | -1 | / | -5% | -20% | ?
NC(=O)C1CCN(C(=O)CN2CCN(c3cccc(C(F)(F)F)c3)CC2)CC1 | 89µM* | 0 | 3 | 4% | 2% | -4%
CCOC(=O)c1c(C)[nH]c(C)c1S(=O)(=O)N1CCC(C(=O)N2CCN(c3ccc(F)cc3)CC2)CC1 | -27% | / | / | 3% | ? | 9%
